HTT prom inh: inhibits huntingtin promoter activity; 0.93% of 48,000 active; Potency, µM (doses to about 57.5 µM), hits mostly inhibitors; AID 1508623; HEK293 HTT promoter firefly luciferase reporter, 24 h; further: nearly all actives have a fitted effect of over 50% in size
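Quantitative HTS used concentration series of up to 57.5 uM final on HEK293 luciferase reporter cells, 24 h at 37 degrees C. Readout was Dual-Glo firefly luminescence.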
DRV1 agonist: agonists of human resolvin D1 receptor DRV1 (GPR32); CHO-K1 GPR32 beta-arrestin PathHunter luminescence, 90 min; zero percent set by DMSO-only wells; O75388; activation, % at 76.9 µM; AID 1346428; 2.5% of 48,000 active;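 active means activation of at least 60% and not above a set upper limit, about 1 call in 100 departs from these limits; inconclusive means activation of 40% to 60%, or above that upper limit; inactive means activation under 40%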
Target sequence (O75388 whole entry, looked up): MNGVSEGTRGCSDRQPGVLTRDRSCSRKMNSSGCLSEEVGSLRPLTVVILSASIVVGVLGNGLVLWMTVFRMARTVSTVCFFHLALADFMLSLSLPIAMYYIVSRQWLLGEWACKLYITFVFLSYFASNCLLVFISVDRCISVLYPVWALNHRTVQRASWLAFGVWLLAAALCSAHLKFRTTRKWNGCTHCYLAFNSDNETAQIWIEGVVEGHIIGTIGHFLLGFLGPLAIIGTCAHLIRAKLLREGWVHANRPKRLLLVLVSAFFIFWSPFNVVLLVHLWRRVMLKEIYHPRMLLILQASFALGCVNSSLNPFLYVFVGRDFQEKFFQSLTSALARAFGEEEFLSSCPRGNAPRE
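Cells are plated overnight, treated with compounds in DMSO for 90 minutes at 37 °C, and developed with PathHunter detection reagent for 1 hour before luminescence is read; signal reflects beta-arrestin binding to GPR32 in engineered CHO-K1 cells.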
HTT-AS promoter: activates huntingtin-antisense promoter activity. Potency, µM (top dose mostly 57.5 µM), actives largely listed as activators. HEK293 HTT-AS promoter firefly luciferase reporter, 24 h; response scale: percent change from vehicle, -100% = no light. 0.24% of 48,000 active; further: nearly all actives have a fitted effect of over 55% in size
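Firefly luciferase signal from promoter-reporter HEK293 cells was scaled between vehicle (0%) and zero RLU (-100%). Compounds were tested at final concentrations of up to 57.5 uM over 24 h at 37 degrees C. PTC124 at 50 uM final served as control inhibitor.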
A number is an active result; n = inactive; u = inconclusive; x = not tested or not shown. A selection: hits, their analogues and other compounds. The true share with any hit is near 3.7%. Unless noted, the call rests on the fitted dose curve; in most records, active means well fitted curve in the direction sought with a large enough effect; inconclusive means small, poorly fitted or top-dose-only effect, or another doubt; inactive means no such curve, though single readings can be large; an effect the other way counts as inactive or inconclusive.

SMILES	HTT prom inh	DRV1 agonist	HTT-AS promoter
CCCCOc1ccc(C(=O)Nc2cc(-c3cn4cccnc4n3)ccc2OC)cc1	n	n	n
COc1ccccc1-c1cc(C(F)(F)F)nc(S(=O)(=O)CCCC(=O)Nc2ccc(F)c(Cl)c2)n1	n	n	n
CCOc1cccc(NC(=O)C2CC(=O)N(C)C(=Nc3cccc(OC)c3)S2)c1 (configuration not stated)	n	n	n
COc1cccc(CNC(=O)Cn2c(SCC(=O)Nc3ccc(C)c(C)c3)nc3ccccc32)c1	n	113	n
Cc1nc(C)c(-c2ccc(SCC(=O)Nc3ccc(Cl)c(Cl)c3)nn2)s1	18µM	n	n
O=C(Nc1ccc(Cl)cc1)Nc1ccc(Cl)c(C(F)(F)F)c1	u	u	n
CCOc1ccc(Cc2nccc3cc(OCC)c(OCC)cc23)cc1OCC	u	88	n
COC(=O)CSc1nnc2n(-c3ccccc3)c(=O)c3c4c(sc3n12)COC(C(C)C)C4 (configuration not stated)	n	65	n
CCOc1ccccc1N1CC(c2nc3ccccc3n2CCCOc2ccccc2OC)CC1=O (configuration not stated)	n	n	n
O=C(CC1Nc2cccc3cccc(c23)NC1=O)Nc1ccc(F)cc1 (configuration not stated)	n	64	n
Cc1cc(C)cc(NC(=O)C2CCCN2S(=O)(=O)c2ccc3nc(-c4ccccc4)[nH]c3c2)c1 (configuration not stated)	n	n	n
COc1ccccc1-c1cc2nc(C)c(CCC(=O)NCc3cccc(Cl)c3)c(C)n2n1	12.6µM	n	n
CC(C)c1ccc(CNc2n[nH]c(-c3ccco3)n2)cc1	n	n	u
CC(C)C[C@H](CC(=O)O)C(=O)N[C@@H](Cc1c[nH]c2ccccc12)C(=O)N[C@@H](C)c1ccccc1	n	x	n
COc1ccc(OC)c(CCNc2ncnc3onc(-c4ccc(F)cc4)c23)c1	n	n	n
CC[C@H](CC#N)OC(=O)N[C@@H](C)c1cccc(NC(=O)Nc2ccc(-c3cnco3)c(OC)c2)c1	u	x	n
O=C(CS(=O)Cc1ccco1)NC/C=C\COc1cc(CN2CCCCC2)ccn1 (configuration not stated)	n	n	n
C#CCC(Cc1cnc2nc(N)nc(N)c2n1)c1ccc(C(=O)N[C@@H](CCC(=O)O)C(=O)O)cc1 (some centres not stated)	u	x	n
Cc1ccc2c(c1)c1c3n2CCN(C(=O)c2cccc(C(F)(F)F)c2)C3CCC1 (configuration not stated)	u	n	n
Cc1ccc(NC(=O)CSc2nc3ccc(NC(=O)c4ccco4)cc3s2)cc1	n	99	n
COCCN1C(=O)c2[nH]nc(-c3c(C)cc(C)cc3O)c2C1c1cccc(O)c1 (configuration not stated)	u	85	n
CCC(=O)Nc1ccccc1-c1nc2ccccc2n(C(CC)C(=O)Nc2cccc(Cl)c2)c1=O (configuration not stated)	u	n	n
Cc1cccc(-c2noc(-c3ccc(N4CCCC4)c([N+](=O)[O-])c3)n2)c1	u	n	n
Cc1cccc(N2CCN(C(=O)c3cc4ccc5cccnc5c4[nH]3)CC2C)c1 (configuration not stated)	n	n	n
CCN(CC)CCOc1ccccc1C(=O)CCc1ccccc1	n	107	n
SMILES	HTT prom inh	DRV1 agonist	HTT-AS promoter
O=C(NC[C@H](O)CO)c1ccncc1Nc1ccc(I)cc1F	n	x	n
CCOc1ccc(CNC(=O)CSc2cc(=O)n(CC)c3ccccc23)cc1	n	n	n
CCOC(=O)Oc1ccc(CCNC(=O)[C@H](CCSC)NC(C)=O)cc1OC(=O)OCC	n	u	n
CC(C)(c1ccc(O)cc1)c1ccc(O)cc1	n	64	n
COc1cccc(NS(=O)(=O)c2ccc3c(c2)N(C)C(=O)CC(=O)N3C)c1	n	n	n
Cc1cc(NC(=O)CN2C(=O)C(C)(C)c3ccccc32)ccc1Br	u	n	n
Oc1c(Cl)cc(Cl)cc1Sc1cc(Cl)cc(Cl)c1O	u	80	n
O=C(O)COc1ccccc1C1Nc2ccccc2-c2nnc(SCc3ccc(Cl)cc3)nc2O1 (configuration not stated)	n	108	n
Cc1ccccc1C(=O)c1ccc(Nc2ccc(Br)cc2N)cc1Cl	n	x	n
COC(=O)CCc1ccc(OCC(O)CNC(C)C)cc1 (configuration not stated)	n	n	n
NS(=O)(=O)c1ccc(CCNC(=O)c2nc(SCc3ccccc3F)ncc2Cl)cc1	u	83	n
C=C1C[C@@]23CC[C@H]4[C@@](C)(CCC[C@@]4(C)C(=O)O)[C@@H]2CC[C@]1(O)C3	x	n	x
CCOc1ccccc1N1CC(c2nc3ccccc3n2CCOc2ccc(C(C)(C)C)cc2)CC1=O (configuration not stated)	n	72.9	n
CCN1CCCC1CN (configuration not stated)	n	n	n
O=C1C2=C(Nc3ccccc3SC2c2ccc(Cl)c(Cl)c2)c2ccccc21 (configuration not stated)	u	n	n
CCNC(=O)c1cc2c(-c3cc(OCCN4CCCC4)c(Cl)cc3Cl)nc(N)nc2s1	u	x	n
CCN(CC)c1cc(C)c2cc(NC(=O)c3ccc(F)cc3Cl)ccc2n1	n	n	n
